Assay outcomes as filed in PubChem BioAssay.
Most compounds without a hit are left out; they make up all but 3.4% or so of the library.
TEAD-YAP block – TEAD-YAP interaction inhibition | HEK-TIYL cells, TEAD-Gal4/YAP UAS-luciferase luminescence | inhibition, % at 9.12 µM | 640,000 tested, 1.4% active; in the data active means inhibition above about 32%
FBW7 act – activators of human E3 ligase FBW7 | Q969H0 | AlphaScreen FBW7–phospho-cyclin E peptide binding, activator screen | normalized activity (activation), % at 26.1 µM | 650,000 tested, 0.13% active; in the data active means normalized activity above about 1.9%;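 further: purified mutant Fbw7 with reduced substrate affinity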
MITF primary – blocks human microphthalmia-associated transcription factor; O75030; 650,000 tested, 0.91% active; AlphaScreen MITF homodimerization, bead proximity signal; AID 1259374; inhibition, % at 2.6 µM; in the data active means inhibition above about 50%
Target sequence (O75030 whole entry, looked up): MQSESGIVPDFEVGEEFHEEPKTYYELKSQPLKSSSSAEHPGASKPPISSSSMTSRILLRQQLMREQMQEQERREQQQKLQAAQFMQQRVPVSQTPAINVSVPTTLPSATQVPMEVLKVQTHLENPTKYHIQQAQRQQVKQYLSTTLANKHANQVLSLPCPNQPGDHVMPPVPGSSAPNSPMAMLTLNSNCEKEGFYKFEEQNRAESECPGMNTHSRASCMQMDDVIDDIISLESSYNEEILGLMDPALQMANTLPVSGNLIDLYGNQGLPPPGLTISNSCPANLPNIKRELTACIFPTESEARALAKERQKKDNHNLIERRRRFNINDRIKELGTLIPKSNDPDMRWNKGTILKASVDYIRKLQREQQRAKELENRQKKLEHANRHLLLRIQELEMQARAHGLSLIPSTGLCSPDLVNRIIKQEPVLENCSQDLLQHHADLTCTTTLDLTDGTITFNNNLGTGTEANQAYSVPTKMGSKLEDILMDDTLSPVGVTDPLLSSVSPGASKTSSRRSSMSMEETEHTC
GPR151 activ – activates the human receptor GPR151; Q8TDV0; 650,000 tested, 1% active; PathHunter beta-arrestin GPR151 cells, luminescence; activation, % at 11.2 µM; in the data active means activation above about 4.9%
A number is an active result; – = inactive.

SMILES	TEAD-YAP block	FBW7 act	MITF primary	GPR151 activ
CCCSc1nnc(-c2ccc(OC)cc2)o1	45	–	–	–
C=CCc1ccc(OCCOc2ccc(/C=C3/C(=N)N4N=C(CCCC)SC4=NC3=O)cc2OC)c(OC)c1	–	–	–	–
c1cc(-c2ccnc(Nc3ccc(-n4cnc(-c5ccncc5)n4)cc3)n2)cc(N2CCOCC2)c1	–	–	–	–
CCOc1ccc(-c2cc(C(=O)N/N=C/c3ccc(O)c(OCC)c3)[nH]n2)cc1	43	–	–	–
CCNc1nc(NCC)nc(Oc2ccccc2C(=O)OC)n1	–	–	–	–
COc1ccc(Nc2ncnc3sc(C)cc23)cc1Cl	–	–	–	–
Cc1ncn(-c2ccc(Nc3ncc4cccc(-c5ccc(F)cc5)c4n3)cc2)n1	–	–	–	–
O=C(O)c1ccc2c(c1)C(=O)N(c1ccccc1[N+](=O)[O-])C2=O	–	–	–	–
COc1ccc(C2(C(=O)N3CCCC(c4nc(C)ncc4-c4ccncc4)C3)CC2)cc1 (stereo not drawn)	–	–	–	–
O=C(Nc1ccc(Cl)c(C(F)(F)F)c1)c1cc2n(n1)C(C(F)(F)F)CC(c1ccc3c(c1)OCO3)N2 (stereo not drawn)	–	–	–	–
O=C(Nc1ccc(N2CCC(NCC3OCCc4ccccc43)CC2)cc1)c1cnccn1 (stereo not drawn)	–	–	–	–
CCOc1cc(/C=C2/C(=O)ON=C2c2ccccc2)ccc1OC	–	–	66.8	–
CCC(C)c1ccccc1NC(=O)c1cccnc1Cl (stereo not drawn)	–	–	–	–
CCn1cnc2cc(NCc3cc(OC)c(OC)c(OC)c3)ccc21	58	–	–	–
CC(=O)Nc1ccc2nc(SCC(=O)NCc3ccccc3)sc2c1	38.5	–	–	–
COC(=O)[C@@H]1C[C@@H](NC(=O)c2ccc3ccccc3c2O)CN1Cc1cc(F)ccc1F	42	–	–	–
COC(=O)CN(c1ccc(I)cc1)S(=O)(=O)c1ccccc1	–	–	–	–
CCN(CC)c1ccc(/C=C/c2nc3ccccc3s2)cc1	63.6	–	–	–
Cc1c(C)n2c(SCC(=O)Nc3ccc(C(F)(F)F)cc3)nnc2[nH]c1=O	–	–	–	–
COc1ccc(/C=C2\SC(=N)N(C)C2=O)cc1OC	–	–	–	–
Cc1noc(C)c1/C=C/C(=O)c1ccc(S(=O)(=O)N(C)C)cc1	–	–	–	–
Cc1sc(NC(=O)CN(C(=O)c2ccc(Cl)cc2)C2CCCC2)c(C(N)=O)c1C	–	–	–	–
CCCS(=O)(=O)c1ncc(Cl)c(C(=O)Nc2ccc(C(=O)OC)cc2)n1	42.8	–	–	–
COc1ccc(C2C(C(=O)Nc3cc(OC)c(OC)c(OC)c3)c3ccccc3C(=O)N2C)cc1 (stereo not drawn)	54	–	–	–
CCOC(=O)c1c(NC(=S)NC(=O)c2cccs2)sc(C)c1C	–	–	–	–
SMILES	TEAD-YAP block	FBW7 act	MITF primary	GPR151 activ
O=C1NC(=S)N(Cc2ccco2)C(=O)/C1=C\N1CCOCC1	–	–	75	–
O=C1NC(=O)N(c2cccc(Cl)c2)C(=O)/C1=C/c1ccc([N+](=O)[O-])o1	–	–	75	–
Oc1ccc2cc(Br)ccc2c1Br	–	2.1	–	–
COc1ccc(CN2CCOCC2)cc1OC	–	–	–	–
CC(=O)c1cccc(NC(=O)CSc2nnc3c4ccccc4n(CCc4ccccc4)c3n2)c1	40.3	–	–	–
O=C(/C=C/c1cccs1)NC(=S)NNC(=O)c1ccccc1O	81	–	–	–
CCC(=O)Nc1cnc(NC(=O)c2ccccc2Cl)cc1C	–	–	–	–
Cc1noc(C)c1C(=O)NCC1Cc2cc(-c3ccc(S(C)(=O)=O)cc3)ccc2O1 (stereo not drawn)	–	–	–	–
C=CCc1cccc(/C=N/NC(=O)c2ccc(OC)cc2)c1O	50.1	–	–	–
Cc1cc2nc3s/c(=C/c4ccc(N5CCN(C)CC5)c([N+](=O)[O-])c4)c(=O)n3c2cc1C	37.7	–	–	–
O=C1CC(N2CCCC2)C(=O)N1c1ccc(Cl)cc1 (stereo not drawn)	–	–	–	–
Cn1c(=O)c2ccccc2n2c(SCC(=O)N3CCCc4ccccc43)nnc12	–	–	–	–
O=C(COc1ccc(Cl)cc1)NCCSc1ccccn1	–	2.6	–	–
CCN1/C(=C/c2ccc3cc(C)ccc3[n+]2CC)Sc2cc(NC(C)=O)ccc21	–	–	–	–
Cc1cc(C)nc(-n2ncc(Cl)c(Cl)c2=O)n1	86	–	–	–
c1ccc(OCCNc2nc(N3CCC(N4CCOCC4)CC3)nc3c2ncn3-c2ccsc2)cc1	–	–	–	–
COc1ccc2c(c1)OCC(Cc1ccc(OC)c(OC(C)=O)c1)C2=O (stereo not drawn)	52	–	–	–
O=C(CCl)N(C1CCCC1)C1CCS(=O)(=O)C1 (stereo not drawn)	65	–	–	–
Cc1cc(/C=N/Nc2nc(N)ncc2[N+](=O)[O-])c(C)n1-c1ccccc1F	63.1	–	–	–
COc1ccc(Cc2nc3c4c(-c5ccccc5)c(-c5ccccc5)oc4ncn3n2)cc1	–	–	–	–
COc1ccc(CN[C@H]2C[C@H]3C(=O)N[C@H](CO)C(=O)N3C2)cc1	–	–	–	–
COc1cccc(Nc2nc(-c3ccc(OC)cc3OC)cs2)c1	64	–	–	–
Cc1nc(NC(=O)c2ccccc2)sc1-c1csc(Nc2cccc(Cl)c2C)n1	–	–	–	–
Cc1ccc(Nc2nc(N)c3ccccc3n2)cc1Cl	35	–	–	–
N#CC1=C(N)N(c2sc3c(c2C#N)CCCCC3)C2=C(C(=O)CCC2)C1c1ccccc1 (stereo not drawn)	–	–	–	–
SMILES	TEAD-YAP block	FBW7 act	MITF primary	GPR151 activ
COc1ccc2oc(=Nc3ccccc3)c(-c3nc4ccccc4[nH]3)cc2c1	–	–	–	–
CCNc1cc(N2CCN(CC)CC2)c2noc3c2c1C(=O)c1ccccc1-3	–	–	61.1	–
NC(=O)CSc1nnnn1-c1ccccc1F	–	2.4	–	–
COc1ccc(N2C(=O)NC(=O)/C(=C\c3cc(OC)c(O)c(OC)c3)C2=O)cc1	–	2.1	–	–
Cc1cccc(-c2nnc(NC(=O)c3ccccc3F)s2)c1	–	1.9	–	–
O=C1C2C3C=CC(C3=C(c3ccccc3)c3ccccc3)C2C(=O)N1c1ccc(Cl)cc1 (stereo not drawn)	–	–	–	–
O=C(NCCc1ccccc1)C1C2C3CCC(C3)C12 (stereo not drawn)	58.4	–	–	–
C[C@@H]1NC(=O)[C@@H]2C[C@H](NC(=O)c3ccc(F)cc3)CN2C1=O	–	–	–	–
CCN(CC)C(=O)Cn1nc(C)n2c(cc3sccc32)c1=O	–	–	–	–
COc1cc2c(cc1OC)n(CC(=O)NCCN1CCN(C)CC1)n1c(C)cc(=O)nc21	–	–	–	–
COc1cc(Nc2cc(N3CCc4ccccc4C3)nc(N)n2)cc(OC)c1OC	37	–	–	–
Cc1cc(Nc2ccc(N3CCOCC3)cc2)nc(N2CCc3ccccc3C2)n1	41	–	–	–
CCOc1cccc2cc(C(=O)Nc3ccc(OC)cc3)c(=Nc3ccc(C(=O)O)cc3)oc12	–	–	–	–
NNC(=O)C(=O)Nc1ccc(Oc2ccccc2)cc1	–	–	–	–
CCOC(=O)c1c(NC(=O)c2ccc(Cl)s2)sc2c1CCN(C(C)C)C2	–	2.2	–	–
CC(=O)C1=C(c2ccc(C(C)(C)C)cc2)N(C(C)=O)n2c(C)nnc2S1	38.5	–	–	–
